Assay results as given in PubChem BioAssay.
Calls of active or inactive are those of the source.

Columns and labels:
Albumin (Bos taurus) = Albumin (Bos taurus) (UniProt P02769); experiment: bovine serum albumin binders on microarray, profiling panel, artefact control for SMM control protein annotation, biochemical, small-molecule microarray, Alexa647 label, 635/667 nm fluorescence (AID 1118); details: BSA-A647 binding, fluorescence 635 nm, higher = more signal;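 further: score merges 667 nm emission intensity and signal-to-noise per printed compound spot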
Albumin (Bos taurus), sequence (P02769 whole entry, looked up): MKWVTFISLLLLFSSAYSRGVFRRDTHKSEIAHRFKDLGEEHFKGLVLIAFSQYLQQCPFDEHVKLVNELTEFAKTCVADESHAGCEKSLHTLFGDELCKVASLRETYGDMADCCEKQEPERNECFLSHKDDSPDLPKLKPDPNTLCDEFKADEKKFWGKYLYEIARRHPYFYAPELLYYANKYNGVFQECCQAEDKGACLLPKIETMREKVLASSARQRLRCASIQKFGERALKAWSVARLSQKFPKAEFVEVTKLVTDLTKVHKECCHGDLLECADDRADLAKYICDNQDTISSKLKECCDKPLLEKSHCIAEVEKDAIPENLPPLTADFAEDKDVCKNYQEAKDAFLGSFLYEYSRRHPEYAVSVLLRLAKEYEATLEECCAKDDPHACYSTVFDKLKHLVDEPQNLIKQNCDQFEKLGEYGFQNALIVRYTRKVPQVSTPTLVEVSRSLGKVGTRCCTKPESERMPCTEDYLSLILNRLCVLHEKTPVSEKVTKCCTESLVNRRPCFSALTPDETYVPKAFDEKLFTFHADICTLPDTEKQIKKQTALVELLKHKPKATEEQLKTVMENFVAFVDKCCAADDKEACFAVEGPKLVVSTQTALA

[1] = small-molecule microarray binders of probe aXIP, primary screen, biochemical, NeuroSMM set, 635/667 nm fluorescence (AID 1119); details: higher = more signal, called active from +8 up or from −8 down;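 further: probe is the protein aXip251-270 applied at 1 µg/mL to compound-printed slides; binding of probe to printed compounds measured as 667 nm fluorescence plus signal to noise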
[2] = small-molecule binders of probe aNOTCH3, primary screen, biochemical, small-molecule microarray, 635/667 nm fluorescence (AID 1120); details: higher = more signal;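 further: probe is a biotin-tagged antibody raised against NOTCH3 rather than NOTCH3 protein; score merges spot fluorescence near 667 nm with spot signal to noise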
[3] = small-molecule binders of probe aNOTCH2, primary screen, biochemical, small-molecule microarray, 635/667 nm fluorescence (AID 1121); details: higher = more signal;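 further: score merges feature fluorescence read at 667 nm with its signal to noise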
[4] = target: Carbonic anhydrase 2 (Homo sapiens) (UniProt P00918); experiment: CAII small-molecule binders, profiling panel, biochemical, small-molecule microarray, Alexa647-labelled CAII (AID 1122); details: CAII-A647 binding fluorescence, higher = more signal
[5] = COS7 lysate on small-molecule microarray, probe aHis, 635 nm (AID 1123); details: COS7 cell lysate, fluorescence, higher = more signal;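 further: z-score combines 667nm fluorescence intensity with signal-to-noise per printed compound spot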
[6] = compound binding in COS7 lysate, probe aLAP1, primary screen, cell lysate, small-molecule microarray (AID 1124); details: probe aLAP1, fluorescence, higher = more signal;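 further: lysate comes from COS7 cells expressing LAP1 and is applied at 0.3 µg/mL; score merges spot fluorescence near 667 nm with signal-to-noise over triplicate slides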
Sam68 (KHDRBS1) = experiment: Sam68 small-molecule binders, primary screen, biochemical, small-molecule microarray, 635 nm fluorescence (AID 1125); details: small-molecule microarray binding, higher = more signal;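 further: score merges 667 nm channel intensity with signal to noise over triplicate slides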
[7] = system: Chordin-like protein 2 (CHRDL2); experiment: CHRDL2 small-molecule binders, primary screen, biochemical, small-molecule microarray, 635 nm fluorescence (AID 1126); details: small-molecule microarray binding, fluorescence 635 nm; higher = more signal;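 further: printed compound slides probed with Chrdl2 protein at 4 µg/mL for 1 h at 4 C; score merges 667 nm emission intensity with signal to noise over three replicate slides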
[8] = target: Concanavalin-A (Canavalia ensiformis) (UniProt P02866); experiment: ConA small-molecule binders, primary screen, artefact control for SMM control protein annotation, biochemical, small-molecule microarray, Alexa647 label, 635 nm (AID 1127); details: ConA-A647 binding fluorescence, higher = more signal;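 further: z combines 667 nm emission intensity with signal-to-noise across three replicate slides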
Concanavalin-A (Canavalia ensiformis), sequence (P02866 whole entry, looked up): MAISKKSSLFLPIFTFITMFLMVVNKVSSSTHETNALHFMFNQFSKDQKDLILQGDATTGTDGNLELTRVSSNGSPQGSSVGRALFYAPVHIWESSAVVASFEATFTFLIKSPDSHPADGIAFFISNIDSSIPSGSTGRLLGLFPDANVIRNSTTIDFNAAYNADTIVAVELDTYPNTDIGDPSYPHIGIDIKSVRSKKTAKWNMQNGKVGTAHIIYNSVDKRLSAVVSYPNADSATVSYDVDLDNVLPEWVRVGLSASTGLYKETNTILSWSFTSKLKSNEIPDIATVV

[9] = anti-His antibody binders, primary screen, artefact control for SMM control protein annotation, biochemical, small-molecule microarray, 635 nm fluorescence (AID 1128); details: anti-His Alexa647 antibody binding, higher = more signal;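 further: score merges feature fluorescence with signal-to-noise for each printed compound spot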
[10] = system: Human papillomavirus type 1a E7 protein (residues 1-88); experiment: HPV1a E7 small-molecule binders, primary screen, biochemical, small-molecule microarray, residues 1-88, 635 nm (AID 1129); details: small-molecule microarray binding, fluorescence 635 nm; higher = more signal
[11] = target: Focal adhesion kinase 1 (Homo sapiens) (UniProt Q05397); experiment: small-molecule microarray binders of FAK, primary screen, biochemical, 635/667 nm fluorescence, BSA, DTT (AID 1130); details: PTK2 binding, 635 nm fluorescence, higher = more signal;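 further: composite of spot emission at 667 nm and signal to noise over triplicate slides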
Focal adhesion kinase 1 (Homo sapiens), sequence (Q05397 whole entry, looked up): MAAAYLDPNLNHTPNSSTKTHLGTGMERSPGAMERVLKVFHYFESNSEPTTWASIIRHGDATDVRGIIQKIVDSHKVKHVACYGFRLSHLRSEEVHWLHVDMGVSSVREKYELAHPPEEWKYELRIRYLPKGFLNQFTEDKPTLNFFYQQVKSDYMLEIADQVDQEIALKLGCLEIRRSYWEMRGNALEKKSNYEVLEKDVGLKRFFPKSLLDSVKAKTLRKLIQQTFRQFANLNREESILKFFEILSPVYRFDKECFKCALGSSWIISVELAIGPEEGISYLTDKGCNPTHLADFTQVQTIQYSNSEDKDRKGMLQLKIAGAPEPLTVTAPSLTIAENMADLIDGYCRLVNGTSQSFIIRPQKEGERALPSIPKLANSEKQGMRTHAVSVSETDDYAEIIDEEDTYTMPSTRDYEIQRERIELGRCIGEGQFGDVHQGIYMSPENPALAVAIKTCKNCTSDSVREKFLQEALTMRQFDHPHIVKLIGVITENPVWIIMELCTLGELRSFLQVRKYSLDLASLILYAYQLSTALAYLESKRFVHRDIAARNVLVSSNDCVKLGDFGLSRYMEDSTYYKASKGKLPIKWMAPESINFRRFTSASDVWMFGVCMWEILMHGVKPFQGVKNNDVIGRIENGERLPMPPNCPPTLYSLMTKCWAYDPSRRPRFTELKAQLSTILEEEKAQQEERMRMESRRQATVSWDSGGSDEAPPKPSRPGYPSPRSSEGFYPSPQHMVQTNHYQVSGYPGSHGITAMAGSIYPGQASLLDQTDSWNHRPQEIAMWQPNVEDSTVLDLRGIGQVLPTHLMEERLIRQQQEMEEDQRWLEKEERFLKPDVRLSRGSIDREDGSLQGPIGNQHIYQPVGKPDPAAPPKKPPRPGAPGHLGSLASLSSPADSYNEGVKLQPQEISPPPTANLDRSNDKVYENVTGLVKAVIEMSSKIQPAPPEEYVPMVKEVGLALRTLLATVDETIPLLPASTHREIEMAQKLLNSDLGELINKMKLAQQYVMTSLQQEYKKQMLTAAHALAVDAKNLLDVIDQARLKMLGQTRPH

[12] = system: Fibrinogen (Alexa647-labelled); experiment: fibrinogen binders on compound microarrays, profiling panel, artefact control for SMM control-protein annotation, biochemical, small-molecule microarray, 635/667 nm fluorescence (AID 1131); details: fibrinogen-A647 binding fluorescence, higher = more signal;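 further: z-score merges 667 nm fluorescence with per-spot signal-to-noise over triplicate slides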
[13] = target: Follistatin (Homo sapiens) (UniProt P19883); experiment: follistatin binders on small-molecule microarrays, primary screen, biochemical, small-molecule microarray, 635/667 nm fluorescence (AID 1132); details: FST binding, 635 nm fluorescence, higher = more signal
Follistatin (Homo sapiens), sequence (P19883 whole entry, looked up): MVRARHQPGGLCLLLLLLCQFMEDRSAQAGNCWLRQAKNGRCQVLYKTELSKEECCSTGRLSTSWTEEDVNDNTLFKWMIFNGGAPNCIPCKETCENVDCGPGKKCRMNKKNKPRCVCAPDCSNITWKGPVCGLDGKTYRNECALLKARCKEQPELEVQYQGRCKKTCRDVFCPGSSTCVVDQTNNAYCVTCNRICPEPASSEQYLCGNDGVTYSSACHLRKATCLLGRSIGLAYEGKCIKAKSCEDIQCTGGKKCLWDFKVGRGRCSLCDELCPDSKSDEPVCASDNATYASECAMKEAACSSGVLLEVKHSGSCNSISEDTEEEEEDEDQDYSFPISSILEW

[14] = target: Fibroblast growth factor 2 (Homo sapiens) (UniProt P09038); experiment: FGF2 binders on small-molecule microarrays, primary screen, biochemical, small-molecule microarray, 635/667 nm fluorescence (AID 1133); details: small-molecule microarray binding, FGF2, fluorescence 635/667; higher = more signal
Fibroblast growth factor 2 (Homo sapiens), sequence (P09038 whole entry, looked up): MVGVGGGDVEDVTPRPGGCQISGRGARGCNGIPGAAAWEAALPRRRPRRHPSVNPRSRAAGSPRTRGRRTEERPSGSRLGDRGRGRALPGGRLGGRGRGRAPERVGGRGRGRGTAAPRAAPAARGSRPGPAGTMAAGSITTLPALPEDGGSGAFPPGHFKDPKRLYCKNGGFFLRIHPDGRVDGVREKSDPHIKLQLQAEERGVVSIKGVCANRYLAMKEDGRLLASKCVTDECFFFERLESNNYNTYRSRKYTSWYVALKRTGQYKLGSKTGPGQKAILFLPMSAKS

[15] = mitochondrial membrane potential change in A549 cells, profiling panel, cell-based, JC-1 fluorescence, basal, 24 h, 100 nL (AID 1138); details: higher = more signal;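 further: A549 lung adenocarcinoma cells under basal conditions with no added stimulus; test concentration not given here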
Lefty1 = Lefty1 binders on small-molecule microarrays, primary screen, biochemical, small-molecule microarray, 635/667 nm fluorescence (AID 1139); details: small-molecule microarray binding, fluorescence 635/667; higher = more signal
[16] = system: wheat germ agglutinin (Triticum aestivum), Alexa647-labelled; experiment: wheat germ agglutinin binders on compound microarrays, profiling panel, artefact control for SMM control-protein annotation, biochemical, small-molecule microarray, 635/667 nm fluorescence (AID 1140); details: WGA-A647 binding, 635 nm fluorescence, higher = more signal;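 further: score merges 667 nm feature emission with signal to noise over triplicate slides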
[17] = target: Luciferin 4-monooxygenase (Photinus pyralis) (UniProt P08659); experiment: firefly luciferase enzyme inhibitors, primary screen, biochemical, luminescence, purified enzyme, 2006 set (AID 1141); details: SteadyGlo luminescence, 30 min, higher = more signal, called active from +8 up or from −8 down;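 further: cell-free assay with purified firefly luciferase at 100 ng per well in PBS; test concentration not given here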
Luciferin 4-monooxygenase (Photinus pyralis), sequence (P08659 whole entry, looked up): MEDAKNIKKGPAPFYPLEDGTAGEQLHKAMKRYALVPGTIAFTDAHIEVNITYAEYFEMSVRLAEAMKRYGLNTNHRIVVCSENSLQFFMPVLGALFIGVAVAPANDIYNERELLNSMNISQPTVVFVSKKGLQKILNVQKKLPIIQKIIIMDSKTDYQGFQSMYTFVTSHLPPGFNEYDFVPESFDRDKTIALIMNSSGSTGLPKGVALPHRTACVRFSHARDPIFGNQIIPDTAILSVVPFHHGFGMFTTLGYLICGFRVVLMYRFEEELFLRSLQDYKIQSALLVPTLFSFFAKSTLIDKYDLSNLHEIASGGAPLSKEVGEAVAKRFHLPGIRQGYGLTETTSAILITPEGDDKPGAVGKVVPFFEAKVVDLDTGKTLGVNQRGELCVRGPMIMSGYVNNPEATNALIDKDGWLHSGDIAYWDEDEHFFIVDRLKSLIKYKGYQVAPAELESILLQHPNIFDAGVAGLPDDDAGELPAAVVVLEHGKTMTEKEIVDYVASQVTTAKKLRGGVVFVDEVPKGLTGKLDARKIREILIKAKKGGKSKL

SMILES	composite z-score (Albumin (Bos taurus))	composite Z-score [1]	composite z-score [2]	composite z-score [3]	composite z-score [4]	composite z-score [5]	composite z-score [6]	composite z-score (Sam68 (KHDRBS1))	composite z-score [7]	composite z-score [8]	composite z-score [9]	composite z-score [10]	composite z-score [11]	composite z-score [12]	composite z-score [13]	composite z-score [14]	z-score [15]	composite z-score (Lefty1)	composite z-score [16]	z-score [17]
COCCOC(=O)N1C(=O)[C@@]2(c3cc(C#Cc4ccc(OC)cc4)ccc31)[C@H](c1ccc(OCCO)cc1)N1[C@H](c3ccccc3)[C@H](c3ccccc3)OC(=O)[C@H]1[C@@H]2C(=O)N1CCN(c2ncccn2)CC1	-0.701	-0.799 (inactive)	-0.0311	-0.102	0.357	0.977	0.182	1.33	0.575	1.11	0.343	1.15	0.424	-0.51	1.21	1.43	-0.918	1.28	-0.0073	-0.618 (inactive)
CC(C)C(=C=CC[C@H](O)c1ccc(OCCO)cc1)CCO	0.467	-0.435 (inactive)	-0.116	-0.174	0.228	1.83	0.182	1.28	0.489	0.549	1.07	1.2	0.178	0.53	1.38	1.05	0.41	1.07	0.295	-0.961 (inactive)
COC(=O)C(CC#Cc1ccc2c(c1)[C@]1(C(=O)N2)[C@H](c2ccc(OCCO)cc2)N2[C@H](c3ccccc3)[C@H](c3ccccc3)OC(=O)[C@H]2[C@@H]1C(=O)N1CCc2cc(OC)c(OC)cc2C1)C(=O)OC	0.863	-0.527 (inactive)	0.407	-0.0326	0.542	2.04	0.397	1.31	0.547	1.15	0.857	1.2	0.343	1	1.41	1.57	-1.26	1.36	0.423	-0.465 (inactive)
CC(C)c1ccc(NN2C(C(O)c3ccc(B(O)O)cc3)C=CC3C(=O)N(c4ccccc4)C(=O)C32)cc1 (stereo not given)	0.958	-0.852 (inactive)	0.216	0.0571	0.493	2.32	0.681	1.26	-1.06	1.06	1.24	1.2	0.581	0.952	1.32	-0.159	-0.641	0.481	0.783	-6.16 (inactive)
O=C1C2C=CC(C(O)Cc3ccccc3)N(n3cnnc3)C2C(=O)N1Cc1ccccc1 (stereo not given)	1.03	-0.188 (inactive)	0.206	0.0248	0.449	1.14	0.75	0.646	-0.748	0.779	1.38	0.396	-0.249	0.573	-0.185	-0.279	-1.48	-0.648	1.31	0.921 (inactive)
[N-]=[N+]=NCc1ccccc1C[C@]1(C(=O)N2CCCCC2)N=C(c2ccc(OCCCO)cc2)O[C@H]1c1ccccc1N=[N+]=[N-]	0.836	-0.602 (inactive)	0.194	0.0097	0.593	2.45	0.799	1.33	-0.518	1.1	2.87	1.23	1.71	0.984	0.887	-0.0521	-0.756	-0.0342	1	-9.69 (active)
C=C(/C(=C/C[C@H](OC(C)=O)c1ccccc1OCCO)c1cnc2ccccc2c1)C(C)C	0.0816	-0.323 (inactive)	0.16	-0.102	0.722	0.202	-0.0507	0.461	0.384	0.922	-0.577	0.0336	0.119	-0.498	1.3	0.58	1.12	0.505	1.07	-1.14 (inactive)
C=C(CCCC)/C(=C/C[C@@H](OC(C)=O)c1ccc(OCCO)cc1)c1cnc2ccccc2c1	0.631	-0.302 (inactive)	0.0964	-0.0942	0.718	0.696	0.35	1.28	0.963	0.555	1.42	0.974	0.153	0.539	1.12	0.502	1.49	0.856	0.773	-1.81 (inactive)
